Only some compounds are listed: those with a hit (about 12% of all), similar ones and a draw of the others.
SARS PLpro yeast = SARS-CoV PLP inhibition in yeast; S. cerevisiae expressing SARS-CoV PLpro, growth rescue; Potency, µM (titrated, usually from 32.9 µM), actives largely listed as activators; hit rate 0.19% among 330,000; calls by dose curve; further: nearly all actives have a fitted effect of over 55% in size
Pf growth 48h = P. falciparum growth inhibition at 48 hours (one generation); AID 504832; Potency, µM (highest dose often 28.7 µM), hits mostly inhibitors; P. falciparum luciferase growth in erythrocytes, 48 h; hit rate 5.9% among 310,000
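Parasite viability was followed by luminescence of a genomically integrated firefly luciferase. Cultures held 0.1% parasitemia at 2% hematocrit (final), incubated under 5% CO2 at 37 C.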
NS1 inh = inhibitors of influenza NS1 protein function | Potency, µM (series often up to 46.1 µM) | hit rate 0.4% among 270,000; calls by dose curve; further: actives are rising curves; nearly all actives have a fitted effect of over 50% in size
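S. cerevisiae expressing influenza A NS1, grown in glucose, washed, then diluted 1:100 into pH 6.0 -URA galactose medium with 23 nl compound. Growth recovery read as OD600; NS1-free strain serves as control.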
HCV inh = inhibitors of hepatitis C virus infection. AID 651820. Huh7.5.1 HCVcc-Cre infection, luciferase reporter, 44 h. hit rate 3.4% among 340,000. Potency, µM (highest dose often 41.8 µM), usual class: inhibitors
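After 44 h co-culture of compound, cells and HCVcc-Cre (~0.5 moi), substrate is added for 15 min at room temperature and luciferase measured over 15 sec. Cells were seeded at 1,000/well and pre-cultured 4 h.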
Pf growth 96h = inhibits malaria parasite growth, 96 h | P. falciparum luciferase reporter growth, 96 h | hit rate 6.9% among 320,000 | Potency, µM (highest dose often 28.7 µM), usual class: inhibitors | AID 504834
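Cell-based qHTS: luciferase-tagged P. falciparum in erythrocytes (2% hematocrit, 0.05% parasitemia final) incubated with compounds for 96 hours, 37 C, 5% CO2; luciferase detection reagent then added and luminescence measured.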
AMA1 RON2 block = disrupts binding of P. falciparum AMA1 to RON2; AlphaScreen AMA1-biotinylated RON2 peptide binding; Potency, µM (top dose mostly 58.2 µM), usual class: inhibitors; hit rate 0.2% among 360,000; further: nearly all actives have a fitted effect of over 45% in size
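AMA1 (3D7) with his tag at 25 nM final met compounds first, then biotinylated RON2 peptide at 25 nM; detection used donor plus acceptor beads, 10 µg/mL apiece, read by AlphaScreen after 30 min at room temperature.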
Each line names hits and unclear results; the compound was inactive in the other large screens; ! = repeats disagree. Unless noted, the call rests on the fitted dose curve; in most records, active means well fitted curve in the direction sought with a large enough effect; inconclusive means small, poorly fitted or top-dose-only effect, or another doubt; inactive means no such curve, though single readings can be large; an effect the other way counts as inactive or inconclusive.

O=C(Nc1ccc(N2CCN(C(=O)c3ccc(Cl)cc3)CC2)cc1)c1ccc2c(c1)OCCO2	HCV inh 7.08µM, Pf growth 96h inconclusive (no result: Pf growth 48h)
CCOC(=O)C1(CC2CC2)CCN(Cc2cc(Cl)c(O)c(OC)c2)CC1	Pf growth 48h inconclusive, Pf growth 96h 0.37µM
CCC(/C=C1\Sc2ccc(OC)cc2N1CCO)=C\c1sc2ccc(OC)cc2[n+]1CCO	Pf growth 48h 0.59µM, HCV inh 5µM, Pf growth 96h 7.4µM
CCOc1cc(N2CCOCC2)c(OCC)cc1NC(=O)c1cnccn1	none (no result: Pf growth 48h, NS1 inh, Pf growth 96h)
S=C1SCN(Cc2cccnc2)CN1Cc1cccnc1	Pf growth 48h 1.9µM, Pf growth 96h inconclusive
O=[N+]([O-])c1ccc(Sc2cccc3cccnc23)c2cccnc12	Pf growth 48h inconclusive, HCV inh 10µM, Pf growth 96h inconclusive
Cc1nc2ccccc2n1C1CCN(Cc2nnnn2CCc2ccccc2)CC1	Pf growth 48h 13.1µM (no result: Pf growth 96h)
CCOc1ccc(Nc2ccc(N3C(=O)CCC3=O)cc2[N+](=O)[O-])cc1	Pf growth 96h inconclusive (no result: NS1 inh)
CC1CC(C)CN(CCCNS(=O)(=O)c2ccc3c(c2)oc(=O)n3C)C1 (stereo unspecified)	HCV inh inconclusive, Pf growth 96h 10.4µM
O=C(O)CCCN1C(=O)/C(=C\C(Cl)=C\c2ccccc2)SC1=S	Pf growth 48h 9.3µM, HCV inh inconclusive, Pf growth 96h inconclusive
COC(=O)c1sccc1NC(=O)Nc1ccc(F)cc1	none
CC(NC(=O)C1CCN(S(=O)(=O)c2cccs2)CC1)c1cccc(Cl)c1 (stereo unspecified)	Pf growth 48h inconclusive, HCV inh inconclusive, Pf growth 96h inconclusive (no result: NS1 inh)
CCOC(=O)C1(CC2CC2)CCN(Cc2cnc(-c3ccccc3C)nc2)CC1	Pf growth 48h 13.1µM, HCV inh inconclusive, Pf growth 96h inconclusive
CCCCNC(=S)N/N=C/C1=CCC2CC1C2(C)C (stereo unspecified)	Pf growth 48h 9.28µM, HCV inh inconclusive, Pf growth 96h 11.7µM
COc1ccc(CC(=O)N/N=C(/C)c2ccco2)cc1	none
N#Cc1nc(COc2ccccc2)oc1NCCCn1ccnc1	Pf growth 48h inconclusive, Pf growth 96h inconclusive
CCCCNC(=S)N/N=C/c1ccc(C#N)cc1	Pf growth 96h 9.28µM (no result: NS1 inh)
Nc1cc(-c2ccc(Cl)cc2)nn1S(=O)(=O)c1cccc2nsnc12	HCV inh inconclusive, Pf growth 96h inconclusive (no result: Pf growth 48h)
C=CCn1c(CSCc2ccc(Cl)cc2Cl)nnc1SCC(=O)Nc1ccc(C(=O)O)cc1	none
CC(C)(C)c1ccc(C(=O)COC(=O)CN2C(=O)NC3(CCCC3)C2=O)cc1	none
CC1(C)Cc2c(c(N3CCCC3)nc3sc4c(N5CCN(CCO)CC5)ncnc4c23)CO1	Pf growth 48h 8.3µM, HCV inh 2.2µM
Cc1ccc(N(C)C(=O)CCS(=O)(=O)c2ccc3c(c2)oc(=O)n3C)cc1	Pf growth 96h 15µM
COc1ccc(-c2c(C)nn3c(N)c(C#N)cnc23)cc1OC	Pf growth 48h 0.41µM, HCV inh inconclusive, Pf growth 96h 0.33µM
Cc1ccc(Nc2n[nH]c(=S)s2)cc1	none (no result: SARS PLpro yeast, Pf growth 48h, NS1 inh, HCV inh, Pf growth 96h)
Cc1cc(C)cc(NS(=O)(=O)c2c(C)[nH]c(=O)[nH]c2=O)c1	Pf growth 96h 2.1µM
CCN(CC(=O)Nc1ccc(NC(C)=O)cc1)C(=O)CSCC(=O)Nc1ccc(C)cc1	none (no result: NS1 inh)
CCOc1ccc(CCNC(=O)CN2C(=O)CCSc3ccccc32)cc1OCC	Pf growth 96h 0.19µM
O=C1/C(=C\c2cccnc2)N2CCC1CC2	Pf growth 48h inconclusive, Pf growth 96h 9.28µM, AMA1 RON2 block inconclusive
CCOC(=O)c1ccc(Oc2cn[nH]c2-c2ccc(O)cc2O)cc1	Pf growth 48h inconclusive, HCV inh inconclusive, Pf growth 96h inconclusive
CCOC(=O)c1c(C)nc2cc(C)cc(C)n12	none
CCOC(=O)C1CCN(C(=O)C2CC(=O)N(c3ccc4c(c3)OCCO4)C2)CC1 (stereo unspecified)	none
CCOC(=O)c1ccc(Oc2cn[nH]c2-c2ccc(OCC(=O)NN)cc2O)cc1	Pf growth 48h inconclusive, Pf growth 96h inconclusive
COC(=O)c1ccc(Cl)c(NC(=O)NC23CC4CC(CC(C4)C2)C3)c1	HCV inh inconclusive, Pf growth 96h 0.657µM (no result: Pf growth 48h)
CCc1ccc(C(=O)NNC(=O)c2cccc(N3C(=O)CCC3=O)c2)cc1	none (no result: NS1 inh)
CC(=O)CSc1nc(-c2ccccc2)c(-c2ccccc2)o1	none

High-throughput results deposited in PubChem by National Center for Advancing Translational Sciences (NCATS).
